# According to article PMC4552634, “A New Set of Chemical Starting Points with Plasmodium falciparum Transmission-Blocking Potential for Antimalarial Drug Discovery” (PLoS ONE, 2015):
# In all, about 13,000 compounds went through this assay and about 3,200 (25%) showed an effect of 50% or more. This is one part of the list.
# System: P. falciparum stage V gametocytes
# Parameters: BacTiter-Glo ATP luminescence viability of purified stage V gametocytes in 384-well plates, per cent inhibition versus DMSO
# Settings: 48 h, 5 µM; inhibitor
row,SMILES,% Inhibition
1,Cc1nc(-c2cccc(Nc3nccc(NCC(O)c4cccc(F)c4)n3)c2)cs1 (stereo not shown) [TCMDC-136571],-23.01%
2,CCn1cnc2c(Nc3cccc([N+](=O)[O-])c3)nc(N3CCC(N4CCCCC4)CC3)nc21 [TCMDC-124437],69.16%
3,Cn1c2c(c3ccccc31)CN(CCC1(c3ccc(Cl)c(Cl)c3)CN(C(=O)Cc3ccccc3)CCO1)CC2 (stereo not shown) [TCMDC-135563],32.52%
4,COC(=O)c1ccc(CN2CCC(N(Cc3cccc(Oc4ccccc4)c3)S(=O)(=O)c3ccc(NC(C)=O)cc3)CC2)cc1 [TCMDC-139500],-7.518%
5,O=C(Nc1ccc(Oc2ccccc2)cc1)N[C@H]1CCN(Cc2ccc(OCCCN3CCCCC3)cc2)C1 [TCMDC-141786],96.23%
6,N#Cc1ccc(C(=O)Nc2cccc(-c3ccc(CN4CCCC4)cc3)c2)cc1 [TCMDC-132639],23.71%
7,CN(C)Cc1cccc(-c2ccc(NC(=O)c3ccc4c(=O)n(CC5CCCO5)cnc4c3)cc2)c1 (stereo not drawn) [TCMDC-132365],80.9%
8,CC(=O)Nc1cccc(C(=O)Nc2cccc(-c3csc(-c4nc5ccccc5[nH]4)c3)c2)c1 [TCMDC-132398],-2.258%
9,CC(CN(C)C)C(=O)Nc1ccc(-c2ccc(-c3nc4ccccc4[nH]3)s2)cc1 (stereo not drawn) [TCMDC-137100],21.36%
10,Cc1nn(-c2cccc(C(F)(F)F)c2)c2sc(C(=O)NC3CCN(C(C)C)CC3)cc12 [TCMDC-125005],65.55%
11,c1ccc(Oc2ccc(Nc3nc(NCCc4cnc[nH]4)nc(NC4CCCC4)n3)cc2)cc1 [TCMDC-139745],20.05%
12,COc1ccc(C2CCN(CCCCNC(=O)c3ccc(NC(=O)c4ccc(Cl)cc4)cc3)CC2)c(C)c1 [TCMDC-138359],-1.308%
13,Cc1cccc2[nH]c(-c3ccc(-c4ccc(NC(=O)Nc5ccc(Cl)c(Cl)c5)cc4)cc3)nc12 [TCMDC-133281],-29.93%
14,CCOC(=O)c1[nH]c(-c2cc(Cl)nc(Cl)c2)nc1NC(=S)NCCCN1CCOCC1 [TCMDC-138898],-1.969%
15,c1ccc(CCNCc2ccc(-c3ccc(CNc4ccc5ncccc5c4)cc3)cc2)cc1 [TCMDC-140725],-47.08%
16,CC(=O)Nc1ccc2[nH]cc(C3CCN(CC4CCN(C(=O)/C=C/c5ccc(Cl)c(Cl)c5)CC4)CC3)c2n1 [TCMDC-140112],-22.97%
17,CN1CCCN(Cc2cccc(-c3cccc(NC(=O)c4ccc(Cl)cc4)c3)c2)CC1 [TCMDC-132653],14.2%
18,COc1ccc(C(=O)N[C@@H](CC(C)C)C(=O)N[C@H](/C=N/NC(=O)c2ccccc2)CCc2ccccc2)cc1OCCN1CCOCC1 [TCMDC-135529],-24.16%
19,Oc1ccc(CCNCCCCCCNCCc2ccc(Cl)c3ccccc23)cc1O [TCMDC-131271],123.4%
20,Oc1ccccc1CN1CCC2(CCCN(Cc3ccccc3F)C2)C1 (stereo not shown) [TCMDC-124620],28.07%
21,Cc1cc(NCCCN2CCCC2=O)n2c(nc3ccccc32)c1C#N [TCMDC-124485],-25.7%
22,Cc1cc(NS(=O)(=O)c2cccc(C(C)N3CCC(N4CCCC4)CC3)c2)ccc1C(C)C (stereo not shown) [TCMDC-133708],8.518%
23,CN(c1cc(NC(=O)c2cccs2)ccn1)C1CCN(Cc2cccc(F)c2)CC1 [TCMDC-135010],5.779%

row,SMILES,% Inhibition
1,CCNc1cc(C(=O)N[C@@H](Cc2ccccc2)[C@H](O)CNCCC(C)c2ccccc2)cc(N2CCCC2=O)c1 (stereo partly shown) [TCMDC-141683],6.791%
2,COc1ccccc1CN1CCC(NC(=O)c2ccc(-c3cccc(C(F)(F)F)c3)s2)CC1 [TCMDC-134355],4.957%
3,NC(=O)c1ccc(C(=O)Nc2cccc(-c3csc(-c4nc5ccccc5[nH]4)c3)c2)cc1 [TCMDC-132400],-14.2%
4,CC(C)Cn1cc2c(ccc3nc(N)nc(N)c32)n1 [TCMDC-137969],-46.77%
5,O=C(/C=C/c1cccs1)NC1CCC(CN2CCC(c3c[nH]c4ccccc34)CC2)CC1 (stereo not shown) [TCMDC-139759],42.82%
6,COc1ccc(-c2cc(C(=O)Nc3ccc4nc(-c5ccccc5)[nH]c4c3)[nH]n2)cc1 [TCMDC-134399],-1.351%
7,CC(CCc1ccccc1)NCC(O)c1ccc2c3c(cccc13)S(=O)(=O)N2C (stereo not shown) [TCMDC-131253],8.689%
8,COc1ccccc1C1CCN(CCCCNC(=O)c2ccc(/C=C/c3cc(Cl)cc(Cl)c3)cc2)CC1 [TCMDC-138241],103.9%
9,COc1cc(Cc2cnc(N)nc2N)ccc1OCc1cccc(Oc2ccccc2)c1 [TCMDC-138681],-11.55%
10,O=C(NC1CCCCCC1)[C@@H]1CCCN1C(=O)c1ccc(O)c(-c2ccc(Cl)c(Cl)c2)c1 [TCMDC-140843],28.6%
11,CCC(C)c1ccc(Nc2nc(C)cc(N(CC)CCCN3CCCCC3)n2)cc1 (stereo not drawn) [TCMDC-132456],-18.05%
12,Oc1ccc(CCNc2nc(NCc3ccccc3-c3ccc(C(F)(F)F)cc3)nc(N3CCNCC3)n2)cc1 [TCMDC-138323],-0.8501%
13,O=C(NCCc1ccccc1)N(Cc1ccccc1-c1ccc(CNCCc2ccccc2)cc1)C1CCN(Cc2ccccc2)CC1 [TCMDC-140611],104.9%
14,COc1ccc2nccc([C@@H](O)CN3CCC(NCc4nc5c([N+](=O)[O-])cccc5[nH]4)CC3)c2c1 [TCMDC-140982],-2.529%
15,CC(C)(CN)c1nc(-c2ccc(Cl)c(O)c2)c(-c2ccncc2)[nH]1 [TCMDC-140369],-60.83%
16,COc1ccc(C(=O)C2CCN(CCCCNC(=O)c3ccc(NC(=O)c4cc(Cl)cc(Cl)c4)cc3)CC2)cc1 [TCMDC-138228],-14.09%
17,CCCCNCc1ccc(-c2nc(CN(CCCn3ccnc3)C(=O)NC3CC3c3ccccc3)cs2)cc1 (stereo not shown) [TCMDC-141638],80.86%
18,CCNc1cc(C(=O)N[C@@H](Cc2ccccc2)[C@H](O)CNCCc2cccc(C(F)(F)F)c2)cc(N2CCCC2=O)c1 [TCMDC-134552],-6.04%
19,COc1cccc(CC(=O)N2CCC(n3c(C)nc4ccc(C)cc43)CC2)c1 [TCMDC-124791],93.69%
20,CC(C)Oc1cc2c(cc1NS(=O)(=O)c1ccc(-c3ccc(Cl)cc3)cc1F)CCN(C)CC2 [TCMDC-141589],-14.09%
21,NC1CCN(c2nc(NCCCc3ccc(O)cc3)nc(NCc3cccc4ccccc34)n2)CC1 [TCMDC-133393],0.2406%
22,c1ccc(C(OCCC2CCN(Cc3cccc4cccnc34)CC2)c2ccccc2)cc1 [TCMDC-136047],-51.83%
23,Cc1cc(N(C)C2CCN(C)CC2)nc(Nc2ccc(Cl)cc2)n1 [TCMDC-132418],22.03%

row,SMILES,% Inhibition
1,O=C(c1cc(-c2cccs2)[nH]n1)N1CCN(S(=O)(=O)c2ccc(Cl)cc2)CC1 [TCMDC-124702],54.51%
2,Cc1cccc(CNc2nc(C)cc(N[C@@H](Cc3ccccc3)C(=O)NC3CCCC3)n2)c1 [TCMDC-134886],14.7%
3,CN1CCN(c2cc3c(Nc4ccc5c(cnn5Cc5ccccc5)c4)ncnc3cn2)CC1 [TCMDC-137767],5.484%
4,Cc1ccccc1C(=O)NC(NC(=S)Nc1ccc([N+](=O)[O-])cc1)C(Cl)(Cl)Cl (stereo not shown) [TCMDC-124151],-7.269%
5,c1ccc(-c2ccc3c(Nc4ccc5[nH]ncc5c4)ccnc3c2)nc1 [TCMDC-138199],108.3%
6,COCCNCc1ccc(-c2cccc(CN(C(=O)CCC3CCCC3)C3CCN(Cc4ccccc4)CC3)c2)cc1 [TCMDC-140552],102.7%
7,O=C(Nc1ccc(C(F)(F)F)cc1)NC1CCN(c2ccnc3ccccc23)CC1 [TCMDC-133587],54.56%
8,CN(C)c1ccc(CN2CCCCC(NC(=O)c3cc(-c4ccccc4F)cs3)C2)cc1 (stereo not drawn) [TCMDC-134471],-62.25%
9,C=CCOC(=O)N1CCC(CNCc2cccc(-c3ccc(-c4nc5ccccc5[nH]4)s3)c2)C1.O=C(O)C(F)(F)F (stereo not shown) [TCMDC-133036],38.09%
10,CCOC(=O)c1ccc(NC(=O)c2ccccc2C(=O)O)cc1 [TCMDC-125804],12.67%
11,O=C(Cc1cccc(O)c1)Nc1ccc(-c2cccc(-c3nc4ccc(C(F)(F)F)cc4[nH]3)c2)cc1 [TCMDC-132176],0.6072%
12,COC(=O)c1ccc2[nH]cc(C3CCN(CCC4CCN(C(=O)/C=C/c5ccc(Cl)c(Cl)c5)CC4)CC3)c2c1 [TCMDC-139787],19.69%
13,CC(=O)C1(c2ccccc2)CCN(CCC2(c3ccc(Cl)c(Cl)c3)CN(C(=O)CC(C)C)CCO2)CC1 (stereo not drawn) [TCMDC-135324],-34.64%
14,COc1ccc(CC(=O)Nc2ccc(-c3cccc(-c4nc5c(C)cccc5[nH]4)c3)cc2)cc1O [TCMDC-132145],-7.504%
15,CN1CCN(c2ccnc3ccc(NC(=O)Nc4ccc5c(c4)CCC5=O)cc23)CC1 [TCMDC-139266],0.4556%
16,CNC(=O)Cc1ccc(C(=O)Nc2cccc(-c3cccc(-c4nc5ccc(C(F)(F)F)cc5[nH]4)c3)c2)cc1 [TCMDC-137074],50.29%
17,COc1cc(Cc2cnc(N)nc2N)cc(OCCCCCCC(=O)O)c1OC [TCMDC-137630],-3.564%
18,CC1=C(C(=O)Nc2cc3cn[nH]c3cc2F)C(c2ccc(Cl)c(NS(C)(=O)=O)c2)CC(=O)N1 (stereo not shown) [TCMDC-136204],27.6%
19,COc1ccc(N2CCN(CCc3ccc(NC(=O)c4ccc([N+](=O)[O-])cc4)cc3)CC2)c(OC)c1 [TCMDC-138185],-26.83%
20,O=C(/C=C/c1ccc(Cl)c(Cl)c1)NCc1ccc(CN2CCC(c3c[nH]c4ccccc34)CC2)cc1 [TCMDC-139405],-66.38%
21,CN(c1ccccc1)S(=O)(=O)c1cccc(NC(=O)c2ccc(-n3ccnc3)c([N+](=O)[O-])c2)c1 [TCMDC-125320],19.17%
